Screening data (PubChem)
Sampled rows, rich in hits. Any-hit rate of the full collection: about 3.9%.
HSF1 inh: HSF1 inhibitors in luciferase reporter cells, primary screen, cell-based, NIH3T3, luminescence; NIH3T3-HGL HSE-luciferase, MG132-induced, luminescence 8 h; hits give low values; activity change, negative = inhibition, % at 7.5 µM (by protocol); 0.77% of 300,000 active;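 active = more than half of replicate wells show activity change below -50%, luminescence cut by over half; inconclusive = some wells, but at most half, below -50%; inactive = no replicate well below -50%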;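 also: luciferase reports HSF-1 transcriptional activity via heat shock element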
esBAF inh: Bmi1 luciferase reporter increase in mESCs, primary screen, esBAF inhibitor project, mouse ES cells, Bmi1 luciferase knock-in, single point. 24 h; 100% = twice the neutral-well signal. reporter increase, % at 12.5 µM. 2% of 350,000 active. AID 602393, 2012; in the data active = activation above about 40%; inconclusive = no clear call, values can overlap the other calls;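 also: a rise in the Bmi1 reporter signal indicates esBAF inhibition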
Wnt bcat act: Wnt/beta-catenin pathway activators, primary screen, cell-based, plate reader, single point. AID 743398, 2014. activation, % at 9.35 µM. Wnt/beta-catenin reporter cell assay, activator. 1.2% of 300,000 active; in the data active = activation above about 30%, passing the limit was not always enough; inconclusive = no clear call, values can overlap the other calls
MITF TRPM1 HTS: activators of MITF-driven TRPM1 promoter reporter, primary screen, cell-based, SK-MEL-5, luciferase, single point. 0.75% of 300,000 active. activation, % at 12.5 µM. SK-MEL-5 TRPM1-promoter luciferase, 24 h; % of positive control, neutral wells = 0;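 active = mean activation of at least 80% with every replicate also reaching 80%; inconclusive = mean reaches 80% but some replicate falls short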
HSF1 activator: HSF-1 activators, primary screen, NIH3T3-HGL cells, MG132 stress, luminescence, single point; NIH3T3-HGL HSF-1 luciferase reporter, 8 h; 100% = twice DMSO control signal; activation, % at 9 µM; 1.7% of 300,000 active;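 active = mean replicate activation of at least 50% with a set share of replicates each reaching 50%; inconclusive = only one of those two conditions met; inactive = mean below 50% and too few replicates reaching it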
Hits are given with their value; - = inactive; ? = inconclusive; . = not tested or not shown.

SMILES	HSF1 inh	esBAF inh	Wnt bcat act	MITF TRPM1 HTS	HSF1 activator
Cc1ccccc1S(=O)(=O)N1CC[C@@H]2[C@H](CO)N(C)c3ccc(Br)cc3[C@@H]21	.	-	.	.	.
C[C@@H]1CN([C@@H](C)CO)C(=O)Cc2cc(NS(=O)(=O)c3ccc(Cl)cc3)ccc2O[C@H]1CN(C)CC1CC1	.	-	.	.	.
Cc1ccc(C)c(OCc2cc(C(=O)N3CCN(C4CCCCC4)CC3)no2)c1	.	-	-	.	.
CC(C)c1nnc(NC(=O)CCS(=O)(=O)c2nc(-c3cccs3)cc(C(F)(F)F)n2)s1	-	-	.	.	195
C[C@@H]1CN([C@H](C)CO)C(=O)c2cccc(NS(=O)(=O)c3cn(C)cn3)c2O[C@@H]1CN(C)Cc1ccncc1	.	-	.	.	.
CCOc1ccc(N2CC(=O)SC2=S)cc1	-	-	-	-	-
C=CCn1c(C)cc(C(=O)CSc2nc(N)cc(N)n2)c1C	-	.	-	-	66
CC1CC(C)CN(CCCNC(=O)c2ccc3nc(N4CCCCC4)sc3c2)C1 (stereo unspecified)	-	55	-	.	-
Cc1ccc(C(=O)n2nnc3ccccc32)cc1	-	.	.	.	-
Nc1c(C(=O)c2ccccc2)sc2nsc(SCCN3CCCC3)c12	-	-	-	.	118
Cn1c(CCNC(=O)c2ccco2)nc2cc(NC(=O)c3ccco3)ccc21	-	51	39	.	-
Cc1ccc(NC(=O)c2cccc3cccnc23)cc1	-	64	-	-	-
CCc1cc2c(SCC(=O)Nc3ccc(NC(C)=O)cc3)ncnc2s1	.	-	-	-	.
COc1ccc(C(=O)CC(=O)c2ccccc2O)cc1OC	-	57.1	-	-	-
Oc1ccccc1-c1nnc(COc2ccc(Cl)cc2Cl)o1	-	-	?	96	-
CC(C)c1ccc(/C=C/C(=O)N2CCCCCC2)cc1	-	.	?	-	-
COc1ccc(S(=O)(=O)Nc2ccc3c(c2)CC(=O)N([C@@H](C)CO)C[C@H](C)[C@@H](CN(C)C(=O)Nc2ccc(C(F)(F)F)cc2)O3)cc1	.	-	.	.	.
COC(=O)C1CCN(C(=O)/C=C/c2ccc(OC)cc2)CC1	-	-	56.7	-	-
COC(=O)C1=C(C(=O)OC)[C@@H]2N(Cc3ccccc3)c3ccccc3[C@@]23C[C@@H](C(=O)OC)N(C(=O)c2ccc(Br)cc2)C3=N1	-68.3	-	.	-	-
CCN(CC)C(=O)C1CCN(Cc2cn(C)nc2-c2ccc(Oc3ccccc3)cc2)CC1	-	.	54	-	-
Cc1cnc(NC(=O)Cc2c[nH]c3ccccc23)s1	-	-	-	-	-
Cc1cc(O)c(C2=Nc3ccccc3SC(c3ccc(Cl)cc3)C2)c(=O)o1 (stereo unspecified)	-54	.	.	-	-
O=C1c2ccccc2NC(c2ccc(-c3ccc(Br)cc3)o2)N1O (stereo unspecified)	-	.	-	-	-
C=CCn1cc(/C=N/Nc2nc3ccccc3[nH]2)c2ccccc21	-	.	53.1	-	268.5
C[C@@H]1CCCCO[C@H](CN(C)Cc2ccc3c(c2)OCO3)[C@@H](C)CN([C@@H](C)CO)C(=O)c2cc(NC(=O)Nc3cccc4ccccc34)ccc2O1	.	-	.	.	.
SMILES	HSF1 inh	esBAF inh	Wnt bcat act	MITF TRPM1 HTS	HSF1 activator
C[C@H]1CN([C@@H](C)CO)S(=O)(=O)c2ccc(C#CC3CCCC3)cc2O[C@@H]1CN(C)C(=O)Cc1ccncc1	.	-	.	.	.
CO[C@@H]1CN(C)C(=O)c2cc(NC(=O)c3cccc(F)c3)ccc2OC[C@@H](C)N(CC2CC2)C[C@@H]1C	.	-	.	.	.
CCc1c(C)nc2cc(-c3cccc(Br)c3)[nH]n2c1=O	-	56	36	.	-
Cc1cc(OCC(=O)Nc2ccncc2)ccc1Cl	-	-	-	-	-
O=C(NC(=S)Nc1ncccn1)c1ccc(F)cc1	-	62.3	-	101.2	-
COc1ccccc1S(=O)(=O)N[C@@H]1CC[C@H](CCNC(=O)C2CCOCC2)O[C@H]1CO	.	-	.	.	.
CCC(=O)c1ccc(OCc2ccccc2)c(OC)c1	-	94.7	.	100.5	-
Cc1c(C(=O)O)oc2c(F)cccc12	-	.	-	-	-
Cc1cc(C)cc(N2C(=O)CN(Cc3ccccc3)C2=S)c1	-78	-	-	-	-
Nc1ccc(NC(=O)NC2CCCCC2)cc1	-	-	-	-	-
Cn1c(-c2ccccc2)c(C(=O)CCl)c2ccccc21	-	.	-	-	-
N/C(=N\OC(=O)/C=C/c1ccccc1)c1cccnc1	-	.	.	-	?
COc1ccc(C=C(NC(=O)c2ccccc2)C(=O)O)cc1OC	.	.	-	-	.
Cc1nc(-c2ccc(NC(=O)c3ccccc3Br)cc2)cs1	-	.	65.0	?	-
O=C(NCc1ccc(F)cc1)[C@@H]1[C@@H](CO)[C@@H]2Cn3c(cccc3=O)[C@H]1N2CC1CC1	.	-	.	.	.
CCCc1nnc(NC(=O)c2nc(S(=O)(=O)Cc3cccc(C)c3)ncc2Cl)s1	-60	-	-	-	-
CC(C)NC(=O)N(C)C[C@H]1Oc2cc(C#CC(C)(C)O)ccc2S(=O)(=O)N([C@@H](C)CO)C[C@H]1C	.	-	.	.	.
CCCNC(=O)N(C)C[C@H]1Oc2ncc(C#CCC3CCCC3)cc2C(=O)N([C@@H](C)CO)C[C@@H]1C	.	-	.	.	.
Cc1noc(C)c1S(=O)(=O)N(C)C[C@H]1Oc2ccc(NS(=O)(=O)c3ccc(Cl)cc3)cc2CC(=O)N([C@@H](C)CO)C[C@@H]1C	.	-	.	.	.
COc1ccc(/C=N/NC(=O)c2cccc([N+](=O)[O-])c2)cc1O	-	.	-	-	-
C[C@@H]1CN([C@@H](C)CO)S(=O)(=O)c2ccc(C3=CCCCC3)cc2O[C@H]1CN(C)Cc1ccccn1	.	-	.	.	.
Cc1ccc(C)c(OCc2cc(C(=O)N3CCN(c4ccccc4)CC3)no2)c1	-	.	-	-	56
C[C@H]1CN([C@@H](C)CO)C(=O)Cc2cc(NS(=O)(=O)c3ccccc3)ccc2O[C@H]1CN(C)S(=O)(=O)c1ccccc1	.	-	.	.	.
CCCCCOc1ccc(CSc2ncn[nH]2)cc1	-	47	.	?	-
Cc1nc(NC(C)C)c2cnn(CCc3ccccc3)c2n1	-	-	.	98	54
CCN(CC)c1ccc(/C=N/Nc2nc3ccccc3[nH]2)cc1	-	-	-	-	431
O=C(NCC1CCCO1)c1cc(-c2ccc(Cl)cc2Cl)on1 (stereo unspecified)	-	-	37	.	-
CC(=O)Nc1ccc(/C=N/Nc2nc3ccccc3[nH]2)cc1	-	.	-	-	128
OCCC1CN(Cc2nc(-c3ccccc3)cs2)CCN1C1CCCC1 (stereo unspecified)	-	-	34	-	-
COc1cc(C(=O)Nc2nnc(SCC(=O)NCC3CCCO3)s2)cc(OC)c1OC (stereo unspecified)	-	-	-	-	-
